From PubChem BioAssay (NCATS)
Values joined by “and” are separate entries in the source; they are usually repeats but may differ in a detail not shown here. Equal values may be shown once. Records with an inconclusive call do not appear. Active and inactive are the calls of the source. Unless noted, calls come from the whole dose curve; as a rule, active = well fitted curve in the direction sought with a large enough effect; inconclusive = small, poorly fitted or top-dose-only effect, or another doubt; inactive = no such curve, though single readings can be large; an effect the other way counts as inactive or inconclusive.

Columns and labels:
[1] = qHTS Assay for Lipid Storage Modulators (AID 1519; calls by dose curve; for activity change, negative = inhibition: % is set by controls: 0 for no effect and ±100 for the full control effect); settings: Drosophila S3 cells, BODIPY lipid droplet/cell ratio, laser cytometry, cells loaded with oleic acid
Method in brief: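 Cells seeded at 5,000 per well were treated with compounds over a concentration series and loaded with oleic acid (400 uM, as added). Lipid droplet fluorescence (488 nm excitation, 500-530 nm channel) was read by laser-scanning cytometry and normalized to 20 uM Triacsin C.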

[2] = Validation of Assay for Modulators of Lamin A Splicing (AID 1459; active = well fitted curve in the direction sought with a large enough effect in the signal ratio; the % refers to the signal ratio;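 note: cells exposed to compound for two days before reading; 0% is about no effect; ratio rise marks activators and ratio drop marks inhibitors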); settings: Lamin A splicing dual RFP/GFP fluorescence reporter; series mostly up to 9.22 µM
Method in brief: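 S3 HeLa cells stably expressing a lamin A-EGFP splicing minigene and DsRed2 were seeded at 600 cells/well in Opti-MEM with 2% FBS, pin-dosed, and incubated 48 hrs at 37 °C, 5% CO2. Laser-scanning cytometry (488 nm) gave GFP/RFP total intensity ratio.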

[3] = biological target: DNA repair nuclease/redox regulator APEX1 (Homo sapiens) (UniProt P27695); assay: qHTS Validation Assay for Inhibitors of the Human Apurinic/apyrimidinic Endonuclease 1 (APE1) (AID 1705; note: potency is the fitted concentration of half-maximal effect;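 for activity change, negative = inhibition: TAMRA fluorescence gain over two minutes as APE1 cuts a quenched THF abasic duplex; % is set by controls: 0 for no effect and ±100 for the full control effect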); settings: purified APE1 endonuclease activity, fluorescence, titration; series mostly up to 57.1 µM
Chain of DNA repair nuclease/redox regulator APEX1 (Homo sapiens) (P27695 whole entry, looked up): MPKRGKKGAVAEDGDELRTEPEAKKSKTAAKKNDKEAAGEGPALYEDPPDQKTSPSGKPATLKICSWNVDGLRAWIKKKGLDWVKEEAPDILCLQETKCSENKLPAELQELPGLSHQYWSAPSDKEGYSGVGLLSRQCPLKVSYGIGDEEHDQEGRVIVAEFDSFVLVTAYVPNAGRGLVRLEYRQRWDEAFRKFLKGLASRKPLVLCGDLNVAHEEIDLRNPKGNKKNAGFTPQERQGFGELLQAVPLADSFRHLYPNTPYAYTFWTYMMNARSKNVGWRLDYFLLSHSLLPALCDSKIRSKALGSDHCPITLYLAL
Method in brief: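 Human APE1 was preincubated with compound for 15 min at room temperature, then 50 nM (final) THF-abasic double-stranded DNA substrate bearing 5'-TAMRA and 3'-BHQ-2 was added. Incision-driven fluorescence rise (ex 525/em 598 nm) was read kinetically.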

[4] = Counterscreen for APE1 Inhibitors: Fluorescent Dye Displacement Validation Assay (AID 1707); settings: fluorescent dye displacement from DNA; series mostly up to 57.1 µM; note: potency is the fitted concentration of half-maximal effect;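 for activity change, negative = inhibition: plate controls were ThO with dsDNA and no compound for no effect and ThO without dsDNA for full effect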
Method in brief: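 Loss of Thiazole Orange fluorescence marks promiscuous DNA binders. The dye (250 nM) is mixed with 50 nM abasic-site dsDNA in pH7.5 Tris buffer containing MgCl2, then compounds are added and emission is read once.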

[5] = biological target: alpha-glucosidase (Oryza sativa, rice) (UniProt Q653V4); assay: Counterscreen for Glucocerebrosidase Inhibitors: qHTS Assay for Rice alpha-Glucosidase at pH 5.0 (AID 997); settings: rice alpha-glucosidase enzyme activity; series mostly up to 76.9 µM;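 note: 0% = full activity with enzyme and -100% = basal without enzyme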
Method in brief: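 Endpoint fluorogenic assay at pH 5.0: compounds (0.7 nM to 77 uM) titrated against 4 nM rice enzyme and 400 uM 4-MU-alpha-glucoside for 20 min at room temperature; NaOH/glycine stop, read ex 365/em 440 nm, Hill-fitted AC50.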

[6] = measured here: cell count channel max response
[7] = measured here: lipid channel max response

Row | Structure (SMILES) | activity change, negative = inhibition ([1]; at 57.5 µM (top of the series)) | max response [1, 6] | max response [1, 7] | outcome [2] | Potency [3] | Potency [4] | activity change, negative = inhibition ([1]; at 25.7 µM (top of the series)) | outcome [5]
1 | CCCCCCCCCCCCCCCCCCOCC(O)CO (stereo not drawn) | 4.1% (inactive) | 15.6% | 19.9% |  |  |  |  | 
2 | CN1CCN(C2Cc3ccccc3Sc3ccc(Cl)cc32)CC1 (stereo not drawn) | 1.27% (inactive) | -11.4% | -9.31% | inactive | inactive | inactive |  | 
3 | CNCC(O)c1ccc(O)c(O)c1 (stereo not drawn) |  |  |  | inactive | inactive | inactive |  | 
4 | CC1(C)OC(=O)NC1=O |  | -12% | -11.9% |  |  |  | -0.879% (inactive) | 
5 | OCC(O)CN1CCN(c2ccccc2)CC1 (stereo not drawn) | 11.8% (inactive) | 18.2% | 35.4% |  |  |  |  | 
6 | CCN(CC)CCNC(=O)c1cc(Cl)c(N)cc1OC | 6.86% (inactive) | -7.61% and 4.16% | -6.48% and 12.9% | inactive | inactive | inactive | -0.223% (inactive) | inactive
7 | CN(C)CCN(Cc1ccccc1)c1ccccn1 | 1.48% (inactive) | 12.3% | 16.2% |  |  |  |  | 
8 | C=Cc1c(C)c2cc3[nH]c(cc4nc(cc5nc(cc1[nH]2)C(C)=C5CCC(=O)O)C(CCC(=O)O)=C4C)c(C)c3C=C | 12.2% (inactive) | 1.69% | 21.3% | inactive | 5.01 µM (active) | 7.94 µM (active) |  | inactive
9 | CCOc1ccc2ccccc2c1C(=O)N[C@@H]1C(=O)N2[C@@H]1SC(C)(C)[C@@H]2C(=O)O |  | -15.7% | -15.1% |  |  |  | -0.855% (inactive) | 
10 | NS(=O)(=O)c1cc2c(cc1C(F)(F)F)NC(Cc1ccccc1)NS2(=O)=O (stereo not drawn) | 2.56% (inactive) | 6.37% | 10.5% |  |  |  |  | 
11 | O=c1cc(CO)occ1O | 0.978% (inactive) | 23.1% | 26.9% |  |  |  |  | 
12 | CC(CN1c2ccccc2Sc2ccccc21)N(C)C (stereo not drawn) | 7.97% (inactive) and 1.76% (inactive) | 24.2% and 6.53% | 44.6% and 8.19% | inactive | inactive | inactive |  | 
13 | CC1=C(CC(=O)O)c2cc(F)ccc2/C1=C\c1ccc(S(C)(=O)=O)cc1 |  |  |  | inactive | inactive | inactive |  | inactive
14 | CC(=O)c1ccc2c(c1)N(CCCN(C)C)c1ccccc1S2 |  | 0.996% | -1.83% |  |  |  | -1.98% (inactive) | 
15 | COc1ccc(Cl)cc1C(=O)NCCc1ccc(S(=O)(=O)NC(=O)NC2CCCCC2)cc1 | 12.5% (inactive) and -0.0195% (inactive) | 8.8% and 2.97% and -31.1% | 12.4% and 18.9% and -32.5% | inactive | inactive | inactive | 1.56% (inactive) | inactive
16 | N=c1c[n+](N2CCOCC2)[n-]o1 | -0.431% (inactive) | 25.9% | 27.5% | inactive |  | inactive |  | inactive
17 | CC(CN(C)C)CN1c2ccccc2CCc2ccccc21 (stereo not drawn) | 8.3% (inactive) and -0.445% (inactive) | -4.41% and -13% | 4.99% and -13.2% | inactive | inactive | inactive |  | 
18 | O=C(O)c1ccccc1O | 9.55% (inactive) | 11.4% | 27.4% |  |  |  |  | 
19 | CCCCCCCCCCCCCCCC(=O)NCCO |  |  |  | inactive | inactive | inactive |  | inactive
20 | OCc1cc(C(O)CNCCCCCCOCCCCc2ccccc2)ccc1O (stereo not drawn) | -1.85% (inactive) | 12.8% | 10.1% | inactive | inactive | inactive |  | inactive
21 | COC(=O)C1=C(C)NC(C)=C(C(=O)OC)C1c1ccccc1[N+](=O)[O-] |  |  |  | inactive | inactive | inactive |  | inactive
22 | CC(C)(C(=O)O)c1ccc(C(O)CCCN2CCC(C(O)(c3ccccc3)c3ccccc3)CC2)cc1 (stereo not drawn) | 2.57% (inactive) and -0.0758% (inactive) | 23% and -17.7% | 28% and -18.6% | inactive |  | inactive |  | 
23 | Cc1cc2c(cc1S(N)(=O)=O)S(=O)(=O)CCC2 |  | 5.71% | 1.67% |  |  |  | -2.69% (inactive) | 
24 | CCN(CC)CCOC(=O)C1(C2CCCCC2)CCCCC1 | 4.04% (inactive) and 0.569% (inactive) | 0.165% and 5.59% and 10.8% | -2.15% and 9.9% and 9.37% | inactive | inactive | inactive | -3.18% (inactive) | inactive
25 | CCCCOc1cc(C(=O)OCCN(CC)CC)ccc1N |  | -13.7% | -14% |  |  |  | -1.04% (inactive) | 
26 | CNCCC(Oc1ccc(C(F)(F)F)cc1)c1ccccc1 (stereo not drawn) |  |  |  | inactive |  | inactive |  | 
27 | O=C1NS(=O)(=O)c2ccccc21 | 6.8% (inactive) | 18.3% | 29.2% |  |  |  |  | 
28 | O=C1N=C(O)CN1/N=C/c1ccc(-c2ccc([N+](=O)[O-])cc2)o1 |  |  |  | inactive | inactive |  |  | 
29 | OC[C@H]1O[C@@H](O[C@@H]2[C@@H](CO)O[C@](O)(CO)[C@H]2O)[C@H](O)[C@@H](O)[C@H]1O | -5.86% (inactive) | -20.2% | -24.3% |  |  |  |  | 
30 | O=C(Oc1ccccc1C(=O)O)c1ccccc1O | 4.87% (inactive) | -1.82% | 6.63% |  |  |  |  | 
